The full ranking holds about 1,100 sequences; the median of “thermal melting temperature (Tm) of peptide-HLA complex” is about 58, and the lowest 2% start at about 42. The sample as a whole holds a higher share of the lowest values than the screen did.
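Note: lysates heated 10 min at 37–73 °C, complexes pulled down with pan-HLA I antibody, peptide signal by DIA-MS relative to 37 °C, Tm where half the complex is unfolded.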

The experiment addresses HLA-A*02:01. The experiment is described as follows: thermal melting temperature (Tm) of peptide-HLA complex; higher = more thermostable pHLA complex. As to conditions: C1R-A*02:01.
Sequence TLSQAIVKV yielded a thermal melting temperature of 54.1 °C.

SVTSEGIKAV returned a thermal melting temperature of 46 °C.

In turn, TVADKIHSV returned a thermal melting temperature of 55.7 °C.

Take NVIERLQEA: the thermal melting temperature is 57.2 °C.

Consider TLSDLRVYL, for which the thermal melting temperature was determined as 64.7 °C.

The sequence IAPPVPLKA gave a thermal melting temperature of 53 °C.

ALERLLPQV returned a thermal melting temperature of 59.2 °C.

ALLDQLHTL returned a thermal melting temperature of 62.5 °C.

SLLDGHFVL showed a thermal melting temperature of 40.1 °C.

For the sequence KLYQEVEIASV, the thermal melting temperature came out at 61 °C.

For RIIDTVAQV, the thermal melting temperature came to 60.6 °C.

Sequence SLLDPVPEV returned a thermal melting temperature of 62.5 °C.

Consider ILTEAIKAA, for which the thermal melting temperature came to 59.3 °C.

Regarding GLNEEIARV, the thermal melting temperature amounted to 64 °C.

For YQIAEQFRV, the thermal melting temperature came out at 61.3 °C.

Take AALEEADKMFL: the thermal melting temperature was determined as 53.3 °C.

With GLPRFGIEMV, the thermal melting temperature amounted to 60.1 °C.

Sequence ILSGVIRSV registered a thermal melting temperature of 56.6 °C.

Regarding SLFPGKLEV, the thermal melting temperature stood at 60.4 °C.

The sequence KLFNEFIQL displayed a thermal melting temperature of 57.8 °C.

With YLWPRGSPAL, the thermal melting temperature is 41.3 °C.

On to ALFPERITV, for which the thermal melting temperature came out at 61.6 °C.

Sequence YLKDLIEEV showed a thermal melting temperature of 62.8 °C.

Turning to GLLQINDKIAL, the thermal melting temperature was determined as 41.7 °C.

In turn, SLLGGVLRV had a thermal melting temperature of 55.7 °C.

NQIEDNDDFQL showed a thermal melting temperature of 42 °C.

In turn, SVAEGRALMSV showed a thermal melting temperature of 56.8 °C.

RLQEEINEV: the thermal melting temperature came to 55.3 °C.

Regarding VMLDVPIRL, the thermal melting temperature amounted to 55.9 °C.

In turn, YQLEAEFVGV showed a thermal melting temperature of 58.7 °C.

TLLDPNEKYLL yielded a thermal melting temperature of 61.3 °C.

Sequence TIPEAFRGV gave a thermal melting temperature of 46.3 °C.

In turn, YLSGIAHFL returned a thermal melting temperature of 62 °C.

KLGDFGLLV: the thermal melting temperature was found to be 60.4 °C.

For RVISELQEA, the thermal melting temperature was 40.7 °C.

HLIDDLLAA returned a thermal melting temperature of 41.1 °C.

The sequence GVIDGHIYAV displayed a thermal melting temperature of 61.7 °C.

For SLAQYLINA, the thermal melting temperature amounted to 56.7 °C.

The sequence NIIELVHQV registered a thermal melting temperature of 57.1 °C.

In turn, FQVDEIYTV registered a thermal melting temperature of 56 °C.

ALFPAPLAQI had a thermal melting temperature of 62.7 °C.

Regarding QLAQFVHEV, the thermal melting temperature turned out to be 62.3 °C.

Consider ILDQKINEV, for which the thermal melting temperature turned out to be 60 °C.

Regarding AQFEHTILL, the thermal melting temperature was 58.1 °C.

In the case of VLMTQQPRPVL, the thermal melting temperature stood at 48.8 °C.

In turn, TLIGLSIKV returned a thermal melting temperature of 56.7 °C.

TLLTDPPTA came in with a thermal melting temperature of 59.5 °C.

Consider SIAPRMMSV, for which the thermal melting temperature turned out to be 48.1 °C.

On to KLTENLVAL, for which the thermal melting temperature amounted to 59 °C.

Take RLAEALPKQSV: the thermal melting temperature was determined as 41.8 °C.

NLYEEWTQV: the thermal melting temperature was 59.9 °C.

VLAPHLTRA had a thermal melting temperature of 53 °C.

Values taken from the supplement of paper PMC7726561.
